# About 79,000 compounds went through this panel and 15% of them were active in at least one assay; those are over-represented in the sample as a whole. Active and inactive are the calls of the source. No stated cut-off is given here; in the data, active means growth inhibition above about 70%; inactive means the rest.
# Assay: NCI Yeast Anticancer Drug Screen. Data for the mec2-1 strain (AID 157)
# Conditions: S. cerevisiae mec2-1 strain, at 50.0 µM, hits give high values
# Procedure, shortened: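 Growth inhibition is read against vehicle-treated controls after compound exposure of the mec2-1 yeast strain, which is defective in DNA damage repair or cell cycle control.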
row,SMILES,growth inhibition
1,N#Cc1nc(CC(=O)c2ccncc2)c(CC(=O)c2ccncc2)nc1C#N,11.9% (inactive)
2,COc1cnc(NS(=O)(=O)c2ccc(N)cc2)nc1,-9.8% (inactive)
3,CC(=O)NNC(=S)N/C=C(\C#N)C(=O)c1ccc2ccccc2c1,-22.2% (inactive)
4,Cc1cc(C)c(C#[N+][O-])c(C)c1C#[N+][O-],8.1% (inactive)
5,CN1CCc2[nH]nc(-c3n[nH]c4c3CN(C)CC4)c2C1,0.85% (inactive)
6,O=c1c(-c2ccccc2)c2oc(c1-c1ccccc1)CS(=O)(=O)CCC2,20.2% (inactive)
7,CCOC(=O)C1CSCN1C(C)=O (stereo not given),-20.6% (inactive)
8,CC(=O)Nc1ccc(/C=C2\N=C(c3ccccc3)OC2=O)cc1,-1.75% (inactive)
9,O=C1CC2CCCCC2=C1O (stereo not given),-11.2% (inactive)
10,CN1C(=O)OC2C3NC(=O)OC3C(O)C(O)C21 (stereo not given),-12.3% (inactive)
11,CCOC(=O)c1cc(C)nc(Cl)c1[N+](=O)[O-],5.9% (inactive)
12,COc1ccc2nc3cc(Cl)ccc3c(NCCC3CCCN4CCCCC34)c2c1 (stereo not given),26.4% (inactive)
13,CC1(C)OC(=C(C#N)C#N)C(C#N)=C1/C=C/c1ccncc1,29.4% (inactive)
14,Cc1ccc([N+](=O)[O-])cc1N=C=O,-43.9% (inactive)
15,Cc1ccc(S(=O)(=O)NNC(=O)c2cc(C(=O)NNS(=O)(=O)c3ccc(C)cc3)c(C)nc2C)cc1,5.3% (inactive)
16,COC(=O)CNC(=O)Nc1cc(N2C(=O)ON3C2C(C)(C)N(O)C3(C)C)ccc1C (stereo not given),13.8% (inactive)
17,CCN(CC)CCCCCCCNc1nccc2ccccc12,-2.4% (inactive)
18,CCCc1c(O)c(=O)c2c(OC)cc(OC)c3c4c(OC)cc(OC)c5c(=O)c(O)c(CCC)c(c1c23)c54,89.4% (active)
19,O=C(O)CCSC1=NCCN1,-44% (inactive)
20,Cc1ccc(C(=O)C2CC2c2ccccc2)cc1 (stereo not given),-1.9% (inactive)

row,SMILES,growth inhibition
1,O=C(O)C1[N-]CCNC1C(=O)O.[O]=[V][OH] (stereo not given),-2.4% (inactive)
2,CC(O)(c1ccc(OCCC[N+](C)(C)C)cc1)C(C)(O)c1ccc(OCCC[N+](C)(C)C)cc1 (stereo not given),-17.1% (inactive)
3,C=C(Br)CN(C(C)=O)C1CCCCC1,-10.7% (inactive)
4,CCOC(=O)CCOc1ccccc1,9.1% (inactive)
5,O=c1ccnc2c1ccc1[nH]cccc12,6.25% (inactive)
6,Cc1nc(N(CCO)CCO)c2sc(=S)n(-c3ccccc3)c2n1,-16.4% (inactive)
7,OC1c2ccccc2-c2ccc(N(Cc3ccccc3)Cc3ccccc3)cc21 (stereo not given),11.4% (inactive)
8,CCCCCCCCCCCCC(F)C(=O)OCC1OC(n2cc(C)c(=O)[nH]c2=O)CC1N=[N+]=[N-] (stereo not given),-15.7% (inactive)
9,Cn1c(=O)c2[nH]c(CCNC(=O)c3ccccc3)nc2n(C)c1=O,-9.75% (inactive)
10,O=S1(=O)c2ccccc2N(O)C2=NCCN21,-46.7% (inactive)
11,O=C(O)CC(NC(=O)CP(=O)(O)O)C(=O)O (stereo not given),-21.9% (inactive)
12,COc1cc([N+](=O)[O-])c(OC)cc1N,-8.3% (inactive)
13,C#CC1(NC(=O)c2ccccc2C(=O)Nc2cccc(C(F)(F)F)c2)CCCCC1,-19.1% (inactive)
14,CC1CCCCN1CCCO (stereo not given),-32.4% (inactive)
15,CCc1ccc(OC(C)=O)cc1,10.6% (inactive)
16,CCN(CC)C(=O)C1CCNCC1,-14.4% (inactive)
17,COc1ccccc1CNCCCCCNCCCCCCCCCCNCCCCCNCc1ccccc1OC,-11.1% (inactive)
18,Cc1cccc(C(=O)N(C)C)c1,1.75% (inactive)
19,CC(=O)c1cc(C)c(O)c(C)c1,-8.8% (inactive)
20,Cc1cccc(N2CCN(c3ccc4nonc4c3[N+](=O)[O-])CC2)c1,-4.4% (inactive)

# Assay: NCI Yeast Anticancer Drug Screen. Data for the sgs1 mgt1 strain (AID 161);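 further: 0% = growth of cultures given vehicle only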
# Conditions: S. cerevisiae sgs1 mgt1 strain, at 50.0 µM, hits give high values
# Procedure, shortened: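 Compounds are added to genetically altered yeast, and growth is compared with cultures given vehicle alone to give percent inhibition.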
row,SMILES,growth inhibition
1,N#Cc1nc(CC(=O)c2ccncc2)c(CC(=O)c2ccncc2)nc1C#N,35.9% (inactive)
2,COc1cnc(NS(=O)(=O)c2ccc(N)cc2)nc1,-9.45% (inactive)
3,CC(=O)NNC(=S)N/C=C(\C#N)C(=O)c1ccc2ccccc2c1,-12.7% (inactive)
4,Cc1cc(C)c(C#[N+][O-])c(C)c1C#[N+][O-],-5.8% (inactive)
5,CN1CCc2[nH]nc(-c3n[nH]c4c3CN(C)CC4)c2C1,10.5% (inactive)
6,O=c1c(-c2ccccc2)c2oc(c1-c1ccccc1)CS(=O)(=O)CCC2,16% (inactive)
7,CCOC(=O)C1CSCN1C(C)=O (stereo not given),-4.3% (inactive)
8,CC(=O)Nc1ccc(/C=C2\N=C(c3ccccc3)OC2=O)cc1,11.8% (inactive)
9,O=C1CC2CCCCC2=C1O (stereo not given),14.1% (inactive)
10,CN1C(=O)OC2C3NC(=O)OC3C(O)C(O)C21 (stereo not given),-6.3% (inactive)
11,CCOC(=O)c1cc(C)nc(Cl)c1[N+](=O)[O-],4.35% (inactive)
12,COc1ccc2nc3cc(Cl)ccc3c(NCCC3CCCN4CCCCC34)c2c1 (stereo not given),14.6% (inactive)
13,CC1(C)OC(=C(C#N)C#N)C(C#N)=C1/C=C/c1ccncc1,19.8% (inactive)
14,Cc1ccc([N+](=O)[O-])cc1N=C=O,-31.1% (inactive)
15,Cc1ccc(S(=O)(=O)NNC(=O)c2cc(C(=O)NNS(=O)(=O)c3ccc(C)cc3)c(C)nc2C)cc1,6.9% (inactive)
16,COC(=O)CNC(=O)Nc1cc(N2C(=O)ON3C2C(C)(C)N(O)C3(C)C)ccc1C (stereo not given),16.9% (inactive)
17,CCN(CC)CCCCCCCNc1nccc2ccccc12,-8.4% (inactive)
18,CCCc1c(O)c(=O)c2c(OC)cc(OC)c3c4c(OC)cc(OC)c5c(=O)c(O)c(CCC)c(c1c23)c54,81.3% (active)
19,O=C(O)CCSC1=NCCN1,-26.1% (inactive)
20,Cc1ccc(C(=O)C2CC2c2ccccc2)cc1 (stereo not given),-13.7% (inactive)

row,SMILES,growth inhibition
1,O=C(O)C1[N-]CCNC1C(=O)O.[O]=[V][OH] (stereo not given),-4.6% (inactive)
2,CC(O)(c1ccc(OCCC[N+](C)(C)C)cc1)C(C)(O)c1ccc(OCCC[N+](C)(C)C)cc1 (stereo not given),-39% (inactive)
3,C=C(Br)CN(C(C)=O)C1CCCCC1,8.05% (inactive)
4,CCOC(=O)CCOc1ccccc1,8.45% (inactive)
5,O=c1ccnc2c1ccc1[nH]cccc12,-13.9% (inactive)
6,Cc1nc(N(CCO)CCO)c2sc(=S)n(-c3ccccc3)c2n1,-43.9% (inactive)
7,OC1c2ccccc2-c2ccc(N(Cc3ccccc3)Cc3ccccc3)cc21 (stereo not given),3.75% (inactive)
8,CCCCCCCCCCCCC(F)C(=O)OCC1OC(n2cc(C)c(=O)[nH]c2=O)CC1N=[N+]=[N-] (stereo not given),36.4% (inactive)
9,Cn1c(=O)c2[nH]c(CCNC(=O)c3ccccc3)nc2n(C)c1=O,-30.2% (inactive)
10,O=S1(=O)c2ccccc2N(O)C2=NCCN21,-65.8% (inactive)
11,O=C(O)CC(NC(=O)CP(=O)(O)O)C(=O)O (stereo not given),-10.6% (inactive)
12,COc1cc([N+](=O)[O-])c(OC)cc1N,-13.1% (inactive)
13,C#CC1(NC(=O)c2ccccc2C(=O)Nc2cccc(C(F)(F)F)c2)CCCCC1,-14.2% (inactive)
14,CC1CCCCN1CCCO (stereo not given),-22.1% (inactive)
15,CCc1ccc(OC(C)=O)cc1,-13.2% (inactive)
16,CCN(CC)C(=O)C1CCNCC1,-2% (inactive)
17,COc1ccccc1CNCCCCCNCCCCCCCCCCNCCCCCNCc1ccccc1OC,-27.9% (inactive)
18,Cc1cccc(C(=O)N(C)C)c1,-6.4% (inactive)
19,CC(=O)c1cc(C)c(O)c(C)c1,0.05% (inactive)
20,Cc1cccc(N2CCN(c3ccc4nonc4c3[N+](=O)[O-])CC2)c1,-9.9% (inactive)

# Source: PubChem BioAssay (NCI)
